For 16 compounds, outcome and AC50 results are on record in PubChem BioAssay (EPA / NIEHS).

Calls of active or inactive are those of the source. Rule for the calls: active = hit-call score of the fitted dose curve at least 0.9, where 1 is the maximum; inactive = score below 0.9.

Details in all cases: mRNA level, 48 h; actives raise or lower the signal
Read-out in test [1]: Bcl-2 (BAD) gene, BAD (gene 572)
Description: LTEA_HepaRG_BAD: Life Technologies and Expression Analysis (LTEA) Assay for Bcl-2 (BAD) gene using HepaRG (AID 2283469). The essentials:
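BAD transcript change, measured by qRT-PCR against three housekeeping genes and fitted in both directions relative to 0.5% DMSO, after 48 h chemical treatment of human HepaRG liver cells at concentrations up to 100 uM.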

Read-out in test [2]: Bcl-2 (BAX) gene, BAX (gene 581)
Description: LTEA_HepaRG_BAX: Life Technologies and Expression Analysis (LTEA) Assay for Bcl-2 (BAX) gene using HepaRG (AID 2283470). The essentials:
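Differentiated human HepaRG cells, plated 48 h then switched to serum-free induction medium, were exposed 48 h to 8 half-log concentrations up to 100 uM in 0.5% DMSO; BAX mRNA measured by qRT-PCR, normalized to ACTB, GAPDH, POLR2A.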

Read-out in test [3]: adenosine kinase (ADK) gene, ADK (gene 132)
Description: LTEA_HepaRG_ADK: Life Technologies and Expression Analysis (LTEA) Assay for adenosine kinase (ADK) gene using HepaRG (AID 2283471). The essentials:
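Read-out is ADK transcript level measured by qRT-PCR and normalised to three housekeeping genes. Cells are human HepaRG, dosed for 48 h at up to 100 uM in 0.5% DMSO. Gain or loss of signal is fitted against DMSO controls.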

Read-out in test [4]: Alpha-fetoprotein (AFP) gene, AFP (gene 174)
Description: LTEA_HepaRG_AFP: Life Technologies and Expression Analysis (LTEA) Assay for Alpha-fetoprotein (AFP) gene using HepaRG (AID 2283472). The essentials: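 Human HepaRG cells plated 48 h, then switched to serum-free induction medium and exposed in duplicate for 48 h to 8-point half-log series from 100 uM in 0.5% DMSO. AFP mRNA by qRT-PCR, normalized to ACTB, GAPDH, POLR2A; bidirectional fit versus DMSO.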

Read-out in a further test: BCL2L11 (gene 10018)
Description: LTEA_HepaRG_BCL2L11: Life Technologies and Expression Analysis (LTEA) Assay for Bcl-2 (BCL2L11) gene using HepaRG (AID 2283473). The essentials:
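BCL2L11 transcript levels are measured by Fluidigm qRT-PCR, normalized to three housekeeping genes. HepaRG cultures were plated 48 h, then treated 48 h with test chemical (top 100 uM, half-log, 0.5% DMSO vehicle); curves were fitted bidirectionally against DMSO.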

Read-out in test [5]: Apolipoprotein A-V (APOA5) gene, APOA5 (gene 116519)
Kind of test: LTEA_HepaRG_APOA5: Life Technologies and Expression Analysis (LTEA) Assay for Apolipoprotein A-V (APOA5) gene using HepaRG (AID 2283474). The essentials: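 APOA5 transcript levels were quantified by qRT-PCR, normalized to three housekeeping genes, after 48 h chemical treatment of HepaRG cells (8 points, 100 uM maximum, half-log steps, 0.5% DMSO). Curves fitted in both directions against vehicle.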

Read-out in test [6]: Apoptosis regulator Bcl-2 (Homo sapiens) (UniProt P10415)
Kind of test: LTEA_HepaRG_BCL2: Life Technologies and Expression Analysis (LTEA) Assay for Bcl-2 gene using HepaRG (AID 2283475). The essentials: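 Differentiated HepaRG cells in serum-free induction medium were exposed for 48 h to eight half-log concentrations up to 100 uM in 0.5% DMSO, in duplicate. BCL2 mRNA was quantified by TaqMan qRT-PCR normalised to ACTB, GAPDH and POLR2A, with bidirectional fitting versus DMSO.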

Read-out in test [7]: Bcl-2 (BID) gene, BID (gene 637)
Description: LTEA_HepaRG_BID: Life Technologies and Expression Analysis (LTEA) Assay for Bcl-2 (BID) gene using HepaRG (AID 2283476). The essentials: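 Differentiated HepaRG cells in serum-free induction medium were exposed in duplicate for 48 h to eight half-log concentrations up to 100 uM in 0.5% DMSO. BID mRNA was quantified by qRT-PCR, normalized to ACTB, GAPDH and POLR2A.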

Read-out in the next test: Caspase-3 (Homo sapiens) (UniProt P42574)
Kind of test: LTEA_HepaRG_CASP3: Life Technologies and Expression Analysis (LTEA) Assay for cysteine-aspartic acid protease (CASP3) using HepaRG (AID 2283477). The essentials:
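Expression of CASP3 was quantified by TaqMan qRT-PCR against three housekeeping genes (ACTB, GAPDH, POLR2A), bidirectionally versus 0.5% DMSO. HepaRG cultures received compounds in duplicate, top 100 uM with half-log steps, for 48 h in serum-free induction medium.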

Read-out in test [8]: Cytochrome P450 (CYP24A1), CYP24A1 (gene 1591)
Kind of test: LTEA_HepaRG_CYP24A1: Life Technologies and Expression Analysis (LTEA) Assay for Cytochrome P450 (CYP24A1) using HepaRG (AID 2283478). The gist of the method:
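mRNA of CYP24A1 quantified by TaqMan qRT-PCR (ACTB/GAPDH/POLR2A normalization) after 48 h chemical exposure of HepaRG cells, top concentration 100 uM, half-log steps, 0.5% DMSO vehicle, duplicates. Curves fitted bidirectionally against DMSO baseline.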

Apoptosis regulator Bcl-2 (Homo sapiens), sequence (P10415 whole entry, looked up): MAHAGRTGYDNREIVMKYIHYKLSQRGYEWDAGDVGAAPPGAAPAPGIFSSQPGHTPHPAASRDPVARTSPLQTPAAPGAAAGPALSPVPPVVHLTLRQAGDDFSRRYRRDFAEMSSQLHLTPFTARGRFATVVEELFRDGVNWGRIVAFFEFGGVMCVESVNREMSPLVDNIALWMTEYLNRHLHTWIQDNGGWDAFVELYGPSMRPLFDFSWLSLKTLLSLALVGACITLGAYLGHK
Caspase-3 (Homo sapiens), sequence (P42574 whole entry, looked up): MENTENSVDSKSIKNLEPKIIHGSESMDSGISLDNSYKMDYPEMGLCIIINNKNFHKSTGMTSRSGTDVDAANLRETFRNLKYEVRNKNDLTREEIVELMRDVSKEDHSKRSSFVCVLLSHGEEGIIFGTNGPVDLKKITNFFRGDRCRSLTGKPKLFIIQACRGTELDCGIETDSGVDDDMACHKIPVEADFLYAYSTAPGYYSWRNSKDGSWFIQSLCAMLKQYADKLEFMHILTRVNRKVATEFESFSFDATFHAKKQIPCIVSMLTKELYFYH

As usually defined, the AC50 is the concentration giving half of the maximal activity seen. Take `CC1=C(/C=C/C(C)=C/C=C/C(C)=C/C(=O)O)C(C)(C)CCC1`: the call (in test [1]; in test [3]; in the test with BCL2L11 (gene 10018); in test [5]; in [6]; in [7]) was inactive. The compound was called inactive with Caspase-3 (Homo sapiens). Further, the AC50 in test [2] was 20.4 µM (active); in test [4], 35.9 µM (active); in test [8], 12.8 µM (active).

Regarding `CN(C)C=O`, the call (in test [1]; in [2]; in test [3]; in test [4]; in the test with BCL2L11 (gene 10018); in test [5]) was inactive. The outcome (in [6]; in [7]; with Caspase-3 (Homo sapiens); in test [8]) was inactive.

Consider `OCCC(F)(F)C(F)(F)C(F)(F)C(F)(F)C(F)(F)C(F)(F)F`, for which the outcome (in [1]; in test [2]; in test [3]; in test [4]; with BCL2L11 (gene 10018); in test [5]) was inactive. Also, the call (in [6]; in test [7]; with Caspase-3 (Homo sapiens); in test [8]) was inactive.

As for `N#C[C@@H]1CC(F)(F)CN1C(=O)CNC1CC2CCC(C1)N2c1ncccn1` (stereo not given in full), the call (in [1]; in [2]; in test [3]; in [4]; with BCL2L11 (gene 10018); in test [5]) was inactive. In addition, the result (in [6]; in [7]; with Caspase-3 (Homo sapiens); in [8]) was inactive.

For the compound `O=c1c(-c2ccc(O)cc2)coc2cc(O)ccc12`, the result (in test [1]; in test [2]; in [3]; in test [4]; with BCL2L11 (gene 10018); in test [5]) was inactive. The compound was classed as inactive (in test [6]; in [7]; with Caspase-3 (Homo sapiens); in [8]).

Turning to `O=[N+]([O-])c1ccc(O)cc1`, the compound was classed as inactive (in [1]; in [2]; in test [3]; in test [4]; in the test with BCL2L11 (gene 10018); in [5]). In addition, the outcome (in test [6]; in [7]; with Caspase-3 (Homo sapiens); in test [8]) was inactive.

As to `CCCOC(=O)c1ccc(O)cc1`, the outcome (in test [1]; in test [2]; in [3]; in test [4]; with BCL2L11 (gene 10018); in [5]) was inactive. Moreover, the compound was classed as inactive (in [6]; in test [7]; with Caspase-3 (Homo sapiens); in test [8]).

As to `CC(C)(C)c1cccc(C(C)(C)C)c1O`, the result (in test [1]; in [2]; in [3]; in test [4]; with BCL2L11 (gene 10018); in test [5]) was inactive. The call (in test [6]; in test [7]; in the test with Caspase-3 (Homo sapiens); in test [8]) was inactive.

As to `CCCCCCCCCCCCc1ccccc1S(=O)(=O)O`, the call (in test [1]; in [3]; with BCL2L11 (gene 10018); in [7]; with Caspase-3 (Homo sapiens); in test [8]) was inactive. Also, the AC50 in test [2] was 50 µM (active); in [4] it was 80 µM (active); in test [5] it was 80.3 µM (active); in test [6], 50 µM (active).

As for `OC1CCCCC1`, the compound was classed as inactive (in test [1]; in test [2]; in test [3]; in [4]; with BCL2L11 (gene 10018); in test [5]). The call (in [6]; in test [7]; with Caspase-3 (Homo sapiens); in [8]) was inactive.

`CN1CCN(c2ccccc2/C=C2\SCCN(c3ccc(Cl)c(Cl)c3)C2=O)CC1`: the compound was classed as inactive (in test [1]; in test [2]; in test [3]; in the test with BCL2L11 (gene 10018); in test [5]; in [6]). For the same compound, the call (with Caspase-3 (Homo sapiens); in test [8]) was inactive. Moreover, the results for the AC50 in test [4] and in [7] were 11.5 µM (active) and 83.9 µM (active), respectively.

As to `CCC(C)(C)C1CCC(O)CC1` (stereo not given), the compound was classed as inactive (in [1]; in [2]; in [3]; in test [4]; in the test with BCL2L11 (gene 10018); in test [5]). Besides, the compound was called inactive (in test [6]; in test [7]; with Caspase-3 (Homo sapiens); in [8]).

On to `CC[C@H](C)[C@@H](C(=O)O)n1sc2ccccc2c1=O`, for which the result (in [1]; in test [2]; in test [3]; in test [4]; with BCL2L11 (gene 10018); in test [5]) was inactive. Further, the result (in [6]; in test [7]; with Caspase-3 (Homo sapiens); in test [8]) was inactive.

In the case of `CC(C)(C)c1cc(C(C)(C)C)c(O)c(C(C)(C)C)c1`, the compound was classed as inactive (in test [1]; in test [2]; in [3]; with BCL2L11 (gene 10018); in test [5]; in test [6]). The call (in [7]; in the test with Caspase-3 (Homo sapiens); in [8]) was inactive. For the same compound, in test [4], the AC50 was 39.8 µM (active).

Take `CN1CCC[C@H]1c1cccnc1`: the compound was classed as inactive (in test [1]; in test [2]; in test [3]; in [4]; with BCL2L11 (gene 10018); in [5]). The result (in test [6]; in test [7]; in the test with Caspase-3 (Homo sapiens); in test [8]) was inactive.

Turning to `C=C(C)C(=O)OCCC(F)(F)C(F)(F)C(F)(F)C(F)(F)C(F)(F)C(F)(F)F`, the call (in [1]; in test [2]; in test [3]; in [4]; with BCL2L11 (gene 10018); in [5]) was inactive. Also, the result (in test [6]; in test [7]; with Caspase-3 (Homo sapiens); in [8]) was inactive.
